Drawing on ChEMBL document CHEMBL1961873, “Compounds: GSK PKIS; Assays: Nanosyn kinase panel” (2012), this text covers inhibition for 6 compounds.

In experiment [1] the target is Tyrosine-protein kinase SYK (Homo sapiens) (UniProt P43405). As to conditions: at 1 µM.
In experiment [2] the target is T1, Tyrosine-protein kinase Tec (Homo sapiens) (UniProt P42680).
T1 sequence (whole entry): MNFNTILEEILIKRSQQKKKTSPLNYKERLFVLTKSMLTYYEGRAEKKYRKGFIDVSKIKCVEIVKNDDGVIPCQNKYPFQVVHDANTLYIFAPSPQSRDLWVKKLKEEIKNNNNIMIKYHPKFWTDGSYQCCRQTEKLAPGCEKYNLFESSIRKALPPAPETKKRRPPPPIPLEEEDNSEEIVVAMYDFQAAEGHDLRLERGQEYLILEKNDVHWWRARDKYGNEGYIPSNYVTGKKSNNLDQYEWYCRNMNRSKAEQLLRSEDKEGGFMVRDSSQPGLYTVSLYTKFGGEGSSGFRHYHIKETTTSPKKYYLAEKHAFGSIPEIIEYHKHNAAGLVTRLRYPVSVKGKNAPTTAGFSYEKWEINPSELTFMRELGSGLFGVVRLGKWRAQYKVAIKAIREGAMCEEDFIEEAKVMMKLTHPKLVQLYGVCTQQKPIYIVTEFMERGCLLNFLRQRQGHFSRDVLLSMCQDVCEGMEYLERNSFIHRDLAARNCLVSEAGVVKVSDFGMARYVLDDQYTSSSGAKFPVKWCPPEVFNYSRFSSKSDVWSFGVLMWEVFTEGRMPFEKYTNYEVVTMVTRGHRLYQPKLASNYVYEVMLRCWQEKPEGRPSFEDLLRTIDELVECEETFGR
The settings on record: at 0.1 µM.

Experiment [3] deals with T1, Tyrosine-protein kinase Tec (Homo sapiens). As to conditions: at 1 µM.
In experiment [4] the target is Angiopoietin-1 receptor (Homo sapiens) (UniProt Q02763). As to conditions: at 0.1 µM.
Experiment [5] has the same target. The settings on record: at 1 µM.
Experiment [6] has as its target T2, Non-receptor tyrosine-protein kinase TNK1 (Homo sapiens) (UniProt Q13470).
T2 sequence (whole entry): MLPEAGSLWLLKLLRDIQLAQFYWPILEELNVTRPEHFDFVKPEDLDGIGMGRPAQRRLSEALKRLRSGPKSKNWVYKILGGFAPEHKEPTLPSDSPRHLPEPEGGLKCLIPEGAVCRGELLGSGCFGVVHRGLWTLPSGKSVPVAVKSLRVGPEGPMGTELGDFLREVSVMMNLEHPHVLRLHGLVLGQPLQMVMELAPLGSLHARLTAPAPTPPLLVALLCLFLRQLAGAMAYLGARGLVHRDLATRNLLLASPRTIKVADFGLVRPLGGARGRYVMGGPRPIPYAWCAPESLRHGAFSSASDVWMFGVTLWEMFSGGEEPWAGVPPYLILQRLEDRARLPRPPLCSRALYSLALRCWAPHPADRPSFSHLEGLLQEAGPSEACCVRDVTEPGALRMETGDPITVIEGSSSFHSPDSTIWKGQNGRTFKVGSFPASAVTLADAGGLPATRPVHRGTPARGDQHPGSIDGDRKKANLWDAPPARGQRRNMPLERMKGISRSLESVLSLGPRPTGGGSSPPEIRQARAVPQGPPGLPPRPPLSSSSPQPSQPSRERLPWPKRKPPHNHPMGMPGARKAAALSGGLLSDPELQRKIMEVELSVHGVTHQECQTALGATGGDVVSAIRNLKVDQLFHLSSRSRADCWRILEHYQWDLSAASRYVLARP
The settings on record: at 0.1 µM.

The target of experiment [7] is T2, Non-receptor tyrosine-protein kinase TNK1 (Homo sapiens). As to conditions: at 1 µM.
The target in experiment [8] is Activated CDC42 kinase 1 (Homo sapiens) (UniProt Q07912). As to conditions: at 0.1 µM.
Chain of Activated CDC42 kinase 1 (Homo sapiens) (Q07912 whole entry, looked up): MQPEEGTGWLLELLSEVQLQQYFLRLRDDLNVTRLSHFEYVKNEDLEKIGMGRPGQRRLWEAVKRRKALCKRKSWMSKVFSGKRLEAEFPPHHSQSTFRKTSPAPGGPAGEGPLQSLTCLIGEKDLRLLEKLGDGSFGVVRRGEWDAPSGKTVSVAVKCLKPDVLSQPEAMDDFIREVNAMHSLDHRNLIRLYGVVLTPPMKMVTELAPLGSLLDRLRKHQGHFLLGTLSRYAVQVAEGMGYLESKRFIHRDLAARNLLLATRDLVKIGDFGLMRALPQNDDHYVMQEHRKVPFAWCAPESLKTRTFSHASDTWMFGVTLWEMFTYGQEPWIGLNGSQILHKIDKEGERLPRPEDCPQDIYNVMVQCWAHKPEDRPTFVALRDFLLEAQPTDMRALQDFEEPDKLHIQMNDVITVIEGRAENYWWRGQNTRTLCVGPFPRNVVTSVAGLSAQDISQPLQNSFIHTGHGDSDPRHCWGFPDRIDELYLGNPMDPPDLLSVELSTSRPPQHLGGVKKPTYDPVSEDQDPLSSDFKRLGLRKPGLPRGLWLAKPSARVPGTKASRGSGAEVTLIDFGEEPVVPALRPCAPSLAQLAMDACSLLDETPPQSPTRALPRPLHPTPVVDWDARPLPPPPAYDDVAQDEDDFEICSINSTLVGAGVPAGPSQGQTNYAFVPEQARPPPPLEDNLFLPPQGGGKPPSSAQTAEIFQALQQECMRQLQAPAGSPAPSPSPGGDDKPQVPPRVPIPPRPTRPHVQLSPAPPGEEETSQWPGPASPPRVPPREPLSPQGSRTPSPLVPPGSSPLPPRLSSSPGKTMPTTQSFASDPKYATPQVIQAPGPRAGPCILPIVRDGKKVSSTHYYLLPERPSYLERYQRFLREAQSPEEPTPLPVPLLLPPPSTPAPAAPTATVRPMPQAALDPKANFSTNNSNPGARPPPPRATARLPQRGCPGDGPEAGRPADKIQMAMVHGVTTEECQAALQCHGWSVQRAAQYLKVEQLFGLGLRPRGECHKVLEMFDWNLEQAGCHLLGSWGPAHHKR
The target is the same in experiment [9]. The settings on record: at 1 µM.
In experiment [10] the target is High affinity nerve growth factor receptor (Homo sapiens) (UniProt P04629). The settings on record: at 0.1 µM.
Chain of High affinity nerve growth factor receptor (Homo sapiens) (P04629 33-796 limits assumed): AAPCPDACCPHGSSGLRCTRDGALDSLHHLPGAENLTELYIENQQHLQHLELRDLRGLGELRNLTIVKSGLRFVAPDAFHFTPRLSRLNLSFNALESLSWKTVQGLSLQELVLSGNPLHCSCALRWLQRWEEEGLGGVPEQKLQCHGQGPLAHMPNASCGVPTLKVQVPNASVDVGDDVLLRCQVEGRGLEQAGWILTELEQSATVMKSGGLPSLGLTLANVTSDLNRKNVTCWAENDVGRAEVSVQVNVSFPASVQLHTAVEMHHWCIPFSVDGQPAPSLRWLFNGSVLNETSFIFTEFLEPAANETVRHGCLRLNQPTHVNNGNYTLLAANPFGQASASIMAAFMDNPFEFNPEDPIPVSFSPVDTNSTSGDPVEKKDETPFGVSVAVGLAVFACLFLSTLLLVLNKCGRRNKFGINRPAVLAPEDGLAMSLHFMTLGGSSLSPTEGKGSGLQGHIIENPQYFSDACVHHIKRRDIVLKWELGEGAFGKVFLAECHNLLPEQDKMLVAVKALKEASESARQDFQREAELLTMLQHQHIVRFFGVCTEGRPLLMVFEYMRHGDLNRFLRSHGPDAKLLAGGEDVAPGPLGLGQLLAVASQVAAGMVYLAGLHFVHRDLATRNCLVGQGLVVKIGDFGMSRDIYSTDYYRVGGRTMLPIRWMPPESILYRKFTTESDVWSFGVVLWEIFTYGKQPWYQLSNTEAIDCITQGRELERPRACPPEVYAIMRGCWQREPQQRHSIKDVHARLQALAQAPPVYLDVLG
For experiment [11] the target is unchanged. As to conditions: at 1 µM.
In experiment [12] the target is BDNF/NT-3 growth factors receptor (Homo sapiens) (UniProt Q16620). As to conditions: at 0.1 µM.
Chain of BDNF/NT-3 growth factors receptor (Homo sapiens) (Q16620 32-822 limits assumed): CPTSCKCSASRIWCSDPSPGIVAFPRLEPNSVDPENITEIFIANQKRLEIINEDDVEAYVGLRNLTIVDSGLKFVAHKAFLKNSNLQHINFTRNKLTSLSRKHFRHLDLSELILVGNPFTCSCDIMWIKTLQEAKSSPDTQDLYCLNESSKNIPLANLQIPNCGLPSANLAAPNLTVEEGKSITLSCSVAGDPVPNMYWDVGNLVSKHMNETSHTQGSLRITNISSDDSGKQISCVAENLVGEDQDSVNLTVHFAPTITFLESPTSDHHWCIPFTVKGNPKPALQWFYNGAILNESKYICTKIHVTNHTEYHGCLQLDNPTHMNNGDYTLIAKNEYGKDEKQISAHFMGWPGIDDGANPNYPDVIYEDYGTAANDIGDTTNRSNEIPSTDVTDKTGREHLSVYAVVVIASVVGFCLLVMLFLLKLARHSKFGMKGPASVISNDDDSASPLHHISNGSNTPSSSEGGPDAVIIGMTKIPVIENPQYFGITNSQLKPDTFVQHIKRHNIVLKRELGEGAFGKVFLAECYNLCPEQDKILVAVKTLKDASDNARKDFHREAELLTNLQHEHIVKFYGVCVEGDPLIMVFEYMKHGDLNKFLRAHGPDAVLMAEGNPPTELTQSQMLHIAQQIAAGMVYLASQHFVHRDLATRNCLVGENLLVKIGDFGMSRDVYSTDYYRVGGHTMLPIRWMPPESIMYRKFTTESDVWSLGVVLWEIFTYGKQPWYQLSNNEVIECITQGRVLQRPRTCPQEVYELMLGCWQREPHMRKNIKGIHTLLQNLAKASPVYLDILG
Experiment [13] shares this target. As to conditions: at 1 µM.
Experiment [14] deals with NT-3 growth factor receptor (Homo sapiens) (UniProt Q16288). The settings on record: at 0.1 µM.
Chain of NT-3 growth factor receptor (Homo sapiens) (Q16288 32-839 limits assumed): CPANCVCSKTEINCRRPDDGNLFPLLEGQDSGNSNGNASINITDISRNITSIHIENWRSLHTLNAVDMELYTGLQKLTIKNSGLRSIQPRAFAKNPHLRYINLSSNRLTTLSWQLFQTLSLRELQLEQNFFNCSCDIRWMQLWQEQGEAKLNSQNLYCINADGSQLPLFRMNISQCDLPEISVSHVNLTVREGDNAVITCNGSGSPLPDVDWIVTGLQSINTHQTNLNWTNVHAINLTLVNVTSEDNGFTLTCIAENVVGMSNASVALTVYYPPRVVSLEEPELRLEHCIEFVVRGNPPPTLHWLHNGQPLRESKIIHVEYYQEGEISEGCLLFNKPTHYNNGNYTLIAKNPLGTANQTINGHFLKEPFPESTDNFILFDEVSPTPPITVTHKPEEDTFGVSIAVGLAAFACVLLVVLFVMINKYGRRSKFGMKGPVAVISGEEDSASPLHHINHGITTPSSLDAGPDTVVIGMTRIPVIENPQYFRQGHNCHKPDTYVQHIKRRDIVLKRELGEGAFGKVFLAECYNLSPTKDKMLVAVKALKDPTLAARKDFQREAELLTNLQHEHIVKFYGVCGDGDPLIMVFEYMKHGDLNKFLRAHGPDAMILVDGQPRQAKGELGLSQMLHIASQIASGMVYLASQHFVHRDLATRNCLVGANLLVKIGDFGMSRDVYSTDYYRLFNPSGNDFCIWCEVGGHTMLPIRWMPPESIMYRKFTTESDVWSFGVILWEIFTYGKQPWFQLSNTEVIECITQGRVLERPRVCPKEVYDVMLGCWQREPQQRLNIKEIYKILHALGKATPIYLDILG
Experiment [15] has the same target. As to conditions: at 1 µM.
The target of experiment [16] is T3, Tyrosine-protein kinase TXK (Homo sapiens) (UniProt P42681).
T3 sequence (whole entry): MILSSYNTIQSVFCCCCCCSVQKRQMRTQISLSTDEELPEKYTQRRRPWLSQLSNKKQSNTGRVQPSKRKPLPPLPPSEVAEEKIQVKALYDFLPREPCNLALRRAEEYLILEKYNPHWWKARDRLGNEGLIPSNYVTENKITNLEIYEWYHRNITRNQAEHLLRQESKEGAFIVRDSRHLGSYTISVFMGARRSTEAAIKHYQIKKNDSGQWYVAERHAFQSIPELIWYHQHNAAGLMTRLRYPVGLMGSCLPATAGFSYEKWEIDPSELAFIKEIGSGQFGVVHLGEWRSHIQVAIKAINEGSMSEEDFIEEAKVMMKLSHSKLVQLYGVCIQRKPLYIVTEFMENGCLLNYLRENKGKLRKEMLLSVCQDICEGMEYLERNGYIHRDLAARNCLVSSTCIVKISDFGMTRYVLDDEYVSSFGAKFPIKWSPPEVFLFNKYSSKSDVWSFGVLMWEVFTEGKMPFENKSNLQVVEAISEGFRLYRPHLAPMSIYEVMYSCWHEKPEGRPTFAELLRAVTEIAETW
The settings on record: at 0.1 µM.

In experiment [17] the target is T3, Tyrosine-protein kinase TXK (Homo sapiens). As to conditions: at 1 µM.
The target of experiment [18] is Non-receptor tyrosine-protein kinase TYK2 (Homo sapiens) (UniProt P29597). As to conditions: at 0.1 µM.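 Further: each value is a mean of the inhibition readings.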
Chain of Non-receptor tyrosine-protein kinase TYK2 (Homo sapiens) (P29597 whole entry): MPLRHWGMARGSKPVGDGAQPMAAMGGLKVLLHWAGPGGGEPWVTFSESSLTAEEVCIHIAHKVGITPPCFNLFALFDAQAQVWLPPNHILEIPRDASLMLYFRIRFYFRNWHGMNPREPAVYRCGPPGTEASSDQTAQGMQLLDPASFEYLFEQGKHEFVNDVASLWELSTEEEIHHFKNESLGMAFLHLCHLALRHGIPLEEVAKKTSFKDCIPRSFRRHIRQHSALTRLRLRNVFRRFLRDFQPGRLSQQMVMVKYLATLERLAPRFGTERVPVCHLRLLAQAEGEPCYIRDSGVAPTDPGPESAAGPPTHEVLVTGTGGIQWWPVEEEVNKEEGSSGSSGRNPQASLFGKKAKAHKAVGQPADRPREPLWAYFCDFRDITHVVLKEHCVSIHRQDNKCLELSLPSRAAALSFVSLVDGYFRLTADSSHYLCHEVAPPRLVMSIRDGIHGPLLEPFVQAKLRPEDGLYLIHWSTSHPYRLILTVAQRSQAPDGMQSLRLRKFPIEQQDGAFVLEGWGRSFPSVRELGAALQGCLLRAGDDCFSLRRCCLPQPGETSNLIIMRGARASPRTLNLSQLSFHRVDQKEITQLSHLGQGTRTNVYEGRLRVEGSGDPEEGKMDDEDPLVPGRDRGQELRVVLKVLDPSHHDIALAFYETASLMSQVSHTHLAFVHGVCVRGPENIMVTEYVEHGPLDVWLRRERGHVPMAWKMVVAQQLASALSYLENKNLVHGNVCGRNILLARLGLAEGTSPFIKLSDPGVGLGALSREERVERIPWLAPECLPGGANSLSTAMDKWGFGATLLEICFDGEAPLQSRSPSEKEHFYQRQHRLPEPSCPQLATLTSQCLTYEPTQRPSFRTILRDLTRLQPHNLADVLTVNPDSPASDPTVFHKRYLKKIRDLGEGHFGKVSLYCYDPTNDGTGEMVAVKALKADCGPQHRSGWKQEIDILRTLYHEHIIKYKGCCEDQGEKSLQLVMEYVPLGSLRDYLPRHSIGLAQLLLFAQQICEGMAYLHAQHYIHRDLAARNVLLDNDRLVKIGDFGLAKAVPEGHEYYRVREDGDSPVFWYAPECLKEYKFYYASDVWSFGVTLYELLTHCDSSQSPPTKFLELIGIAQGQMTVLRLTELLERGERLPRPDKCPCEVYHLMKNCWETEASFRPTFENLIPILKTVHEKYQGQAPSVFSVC
In experiment [19] the target is T4, Dual specificity protein kinase TTK (Homo sapiens) (UniProt P33981).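 Further: reported figures are mean TTK inhibition at 1 µM.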
T4 sequence (whole entry): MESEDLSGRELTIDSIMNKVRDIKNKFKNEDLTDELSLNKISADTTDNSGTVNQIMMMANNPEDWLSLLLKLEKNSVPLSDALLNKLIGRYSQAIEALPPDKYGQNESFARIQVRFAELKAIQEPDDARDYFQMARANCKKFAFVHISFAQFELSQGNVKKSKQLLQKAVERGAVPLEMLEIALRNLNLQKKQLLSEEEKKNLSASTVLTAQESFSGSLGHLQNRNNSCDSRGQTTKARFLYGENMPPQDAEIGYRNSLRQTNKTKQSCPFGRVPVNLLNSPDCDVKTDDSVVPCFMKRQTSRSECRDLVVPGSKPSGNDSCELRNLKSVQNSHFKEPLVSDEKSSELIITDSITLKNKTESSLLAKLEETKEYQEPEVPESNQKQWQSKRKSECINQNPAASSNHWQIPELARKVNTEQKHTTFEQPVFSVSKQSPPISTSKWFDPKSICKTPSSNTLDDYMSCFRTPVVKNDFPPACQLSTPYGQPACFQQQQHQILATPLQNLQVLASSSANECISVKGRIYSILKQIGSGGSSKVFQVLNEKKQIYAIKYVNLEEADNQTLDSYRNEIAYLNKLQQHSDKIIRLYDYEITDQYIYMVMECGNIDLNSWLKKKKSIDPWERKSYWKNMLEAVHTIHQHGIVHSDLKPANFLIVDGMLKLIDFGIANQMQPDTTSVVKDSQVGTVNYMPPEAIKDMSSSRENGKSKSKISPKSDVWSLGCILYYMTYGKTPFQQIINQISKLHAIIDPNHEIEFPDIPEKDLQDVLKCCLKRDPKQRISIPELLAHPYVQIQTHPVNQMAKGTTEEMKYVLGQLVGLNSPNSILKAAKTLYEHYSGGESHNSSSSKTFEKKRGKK
The settings on record: at 1 µM.

For experiment [20], the target named is T5, Aurora kinase A (Homo sapiens) (UniProt O14965).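 Further: each reported value is a mean percent inhibition of Aurora-A.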
T5 sequence (whole entry): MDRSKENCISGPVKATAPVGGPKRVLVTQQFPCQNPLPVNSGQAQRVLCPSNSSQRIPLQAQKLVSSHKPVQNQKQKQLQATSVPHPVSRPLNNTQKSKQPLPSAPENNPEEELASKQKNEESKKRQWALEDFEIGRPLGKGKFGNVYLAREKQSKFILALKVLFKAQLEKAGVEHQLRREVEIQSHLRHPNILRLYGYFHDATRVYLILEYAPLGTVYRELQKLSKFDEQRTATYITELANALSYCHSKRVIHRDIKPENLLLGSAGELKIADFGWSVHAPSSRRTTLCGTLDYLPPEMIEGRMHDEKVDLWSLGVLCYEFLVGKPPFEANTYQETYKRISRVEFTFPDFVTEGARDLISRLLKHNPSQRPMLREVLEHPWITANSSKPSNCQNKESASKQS
The settings on record: at 0.1 µM.

Broadly, the inhibition is the change of the read-out against control, counted positive when it falls. Take `CCOc1nccc2c1nc(-c1nonc1N)n2CC`: the inhibition in experiment [1] stood at 1.57%; in [2], 3.96%; in [3], 5.87%; in experiment [4], 2.25%; in experiment [5] it was 8.59%; in [6], 2.63%. For the same compound, the inhibition is 20.1% in experiment [7]; 3.04% in experiment [8]; 7.54% in experiment [9]; -1.22% in [10]; 3.61% in [11]; -0.99% in [12]. Moreover, the inhibition in experiment [13] was 5.51%; in experiment [14] it was 1.31%; in [15] it was 5.16%; in experiment [16] it was 4.89%; in experiment [17], 5.69%; in experiment [18], -0.93%. The inhibition in experiment [19] amounted to 6.96%; in experiment [20], 0.6%.

Turning to `Oc1cccc(-c2nc(-c3ccccc3)[nH]c2-c2ccncc2)c1`, the inhibition in experiment [1] worked out at 1.53%; in [2], 5.02%; in experiment [3], 9.92%; in experiment [4], 3.23%; in experiment [5] it was 15.7%; in [6], 3.62%. In addition, the inhibition in experiment [7] was 12.3%; in experiment [8], 1.47%; in experiment [9] it was 2.85%; in experiment [10], 3.43%; in experiment [11], 5.31%; in experiment [12], 3.82%. The inhibition in experiment [13] was 5.72%; in experiment [14], 4.99%; in experiment [15] it was 7.3%; in [16], 3.28%; in [17], 13.8%; in experiment [18], -1.97%. In addition, the values for the inhibition in experiment [19] and in experiment [20] were 12.4% and 2.96%, respectively.

`NS(=O)(=O)c1ccc(-c2cc3ccncc3cc2OCc2ccccc2)cc1`: the inhibition came out at 0.64% in [1]; 2.94% in experiment [2]; 4.44% in [3]; 1.38% in experiment [4]; 3.06% in experiment [5]; 3.48% in experiment [6]. The inhibition is 16% in experiment [7]; 0.6% in experiment [8]; 2.21% in [9]; 4.15% in [10]; 0.22% in experiment [11]; 2.7% in [12]. The inhibition was 2.46% in experiment [13]; 2.49% in experiment [14]; 5.04% in experiment [15]; 1.58% in experiment [16]; 1.28% in [17]; -3.96% in experiment [18]. For the same compound, the results for the inhibition in experiment [19] and in experiment [20] were 9.25% and 2.34%, respectively.

On to `N#Cc1c(NC(=O)c2ccccc2F)sc2c1CCCC2`, for which the inhibition in experiment [1] is 0.42%; in [2], -1.7%; in [3], 0.35%; in experiment [4], -1.22%; in experiment [5], 3.44%; in experiment [6], -2.62%. Also, the inhibition in [7] is -0.58%; in [8], -0.05%; in experiment [9] it was 3%; in [10], -0.84%; in experiment [11] it was -2.78%; in experiment [12] it was -1.85%. Moreover, the inhibition is -1.97% in experiment [13]; 0.83% in experiment [14]; -1.95% in experiment [15]; -0.16% in experiment [16]; 1.71% in [17]; 2.79% in [18]. In addition, the inhibition is 1.13% in experiment [19] and -0.7% in [20].

With `Cc1ccc2c(c1)/C(=N/Nc1ccc(S(N)(=O)=O)cc1)C(=O)N2`, the inhibition was -2.83% in experiment [1]; 1.52% in [2]; 4.33% in [3]; -0.15% in [4]; 2.63% in [5]; -2.23% in [6]. For the same compound, the inhibition is 3.63% in experiment [7]; -0.48% in experiment [8]; -0.62% in [9]; -1.8% in [10]; 11.8% in experiment [11]; 3.81% in [12]. The inhibition amounted to 31.2% in experiment [13]; 4.95% in experiment [14]; 39.2% in experiment [15]; 1.24% in experiment [16]; 3.92% in experiment [17]; 1.2% in [18]. Also, the inhibition in experiment [19] is 33.2%; in [20], 2.87%.

In the case of `CCn1c(-c2nonc2N)nc2ccc(F)cc21`, the inhibition in experiment [1] is -1.93%; in [2], 6.29%; in experiment [3] it was 3.97%; in [4], 2.7%; in experiment [5] it was 1.79%; in experiment [6] it was 7.71%. In addition, the inhibition in [7] was found to be 9.97%; in experiment [8], 1.53%; in experiment [9] it was 3.08%; in experiment [10], 2.92%; in experiment [11], 2.84%; in experiment [12], 4.03%. The inhibition in experiment [13] is 4.23%; in experiment [14], 3.74%; in experiment [15], 4.75%; in [16] it was 1.94%; in experiment [17], 0.47%; in experiment [18], -3.66%. Further, the inhibition came out at 11.6% in experiment [19] and 3.17% in [20].
